In PubChem BioAssay (EPA / NIEHS) one finds AC50 and outcome data, which are given here for 4 molecules.

Structures are written as SMILES. Inconclusive results are not listed. The source made the active and inactive calls. Rule for the calls, unless noted: active = hit-call score of the fitted dose curve at least 0.9, where 1 is the maximum; inactive = score below 0.9.

For orientation: AC50 means the concentration at which the activity in the assay is half-maximal.

Read-out in experiment [1]: Pyruvate Dehydrogenase Kinase 4 (PDK4), PDK4 (gene 5166)
The experiment can be described thus: LTEA_HepaRG_PDK4: Life Technologies and Expression Analysis (LTEA) Assay for Pyruvate Dehydrogenase Kinase 4 (PDK4) using HepaRG (AID 2283525). Particulars: mRNA level, 48 h; actives raise or lower the signal. In outline: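 In this multiplexed human HepaRG expression assay, cells are treated 48 h with test chemicals across an eight-point range starting at 100 uM. PDK4 mRNA changes, normalized to ACTB/GAPDH/POLR2A, are fitted in both directions relative to vehicle.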

Read-out in experiment [2]: NAD(P)H dehydrogenase [quinone] 1 (NQO1), NQO1 (gene 1728)
Nature of the experiment: LTEA_HepaRG_NQO1: Life Technologies and Expression Analysis (LTEA) Assay for NAD(P)H dehydrogenase [quinone] 1 (NQO1) using HepaRG (AID 2283526). The conditions noted are these: mRNA level, 48 h; actives raise or lower the signal. In outline:
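Human HepaRG hepatic cells received chemicals for 48 h in serum-free induction medium with 0.5% DMSO, up to 100 uM. Expression was assessed by TaqMan qRT-PCR against housekeeping controls and fitted bidirectionally against DMSO.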

Read-out in experiment [3]: Nuclear factor erythroid 2-related factor 2 (Homo sapiens) (UniProt Q16236)
The experiment can be described thus: LTEA_HepaRG_NFE2L2: Life Technologies and Expression Analysis (LTEA) Assay for Nuclear factor erythroid 2-related factor 2 (NFE2L2) Transcription Factor using HepaRG (AID 2283527).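 For outcome: TaqMan qRT-PCR transcript level normalised to ACTB GAPDH and POLR2A housekeeping genes.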 The conditions noted are these: mRNA level, 48 h; actives raise or lower the signal. In outline:
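Transcript level of NFE2L2 is the read-out, measured by microfluidic TaqMan qRT-PCR and normalized to three housekeeping genes. Human HepaRG cultures received test chemical for 48 h at up to 100 uM in half-log steps. Gain or loss of signal is fitted relative to 0.5% DMSO.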

Read-out in experiment [4]: succinate dehydrogenase complex iron sulfur subunit B (SDHB), SDHB (gene 6390)
The experiment can be described thus: LTEA_HepaRG_SDHB: Life Technologies and Expression Analysis (LTEA) Assay for succinate dehydrogenase complex iron sulfur subunit B (SDHB) using HepaRG (AID 2283528). The conditions noted are these: mRNA level, 48 h; actives raise or lower the signal. The procedure, abridged: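 HepaRG cells (~100,000/well, plated 48 h) exposed in duplicate for 48 h in serum-free induction medium to 8-point half-log series from 100 uM in 0.5% DMSO; mRNA by qRT-PCR normalised to ACTB, GAPDH, POLR2A; bidirectional fit versus DMSO.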

Read-out in experiment [5]: Signal transducer and activator of transcription 3 (Homo sapiens) (UniProt P40763)
Nature of the experiment: LTEA_HepaRG_STAT3: Life Technologies and Expression Analysis (LTEA) Assay for Signal transducer and activator of transcription (STAT3) using HepaRG (AID 2283529). The conditions noted are these: mRNA level, 48 h; actives raise or lower the signal. In outline:
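Read-out is STAT3 mRNA level by qRT-PCR, normalized to three housekeeping genes, in human HepaRG liver cells treated for 48 h. Concentrations ran from 100 uM downward in half-log steps; curves were fitted for gain or loss relative to 0.5% DMSO.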

Read-out in experiment [6]: solute carrier (SLCO1B1), SLCO1B1 (gene 10599)
Nature of the experiment: LTEA_HepaRG_SLCO1B1: Life Technologies and Expression Analysis (LTEA) Assay for solute carrier (SLCO1B1) using HepaRG (AID 2283530). The conditions noted are these: mRNA level, 48 h; actives raise or lower the signal. The procedure, abridged:
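Differentiated human HepaRG cells were exposed for 48 h in serum-free induction medium to eight half-log concentrations, top 100 uM, in 0.5% DMSO. SLCO1B1 mRNA was measured by qRT-PCR, normalized to ACTB, GAPDH and POLR2A, and fitted bidirectionally against DMSO.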

Read-out in experiment [7]: sulfotransferase 2A1 (SULT2A1), SULT2A1 (gene 6822)
The experiment can be described thus: LTEA_HepaRG_SULT2A1: Life Technologies and Expression Analysis (LTEA) Assay for sulfotransferase 2A1 (SULT2A1) using HepaRG (AID 2283531). The conditions noted are these: mRNA level, 48 h; actives raise or lower the signal. In outline: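 HepaRG human liver cells, 48 h exposure in serum-free induction medium to 8 half-log concentrations topping at 100 µM (0.5% DMSO), duplicate wells. SULT2A1 mRNA measured by TaqMan qRT-PCR, normalized to ACTB/GAPDH/POLR2A; bidirectional fit against DMSO.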

Read-out in experiment [8]: Transforming Growth Factor (TGFA), TGFA (gene 7039)
Nature of the experiment: LTEA_HepaRG_TGFA: Life Technologies and Expression Analysis (LTEA) Assay for Transforming Growth Factor (TGFA) using HepaRG (AID 2283532). The conditions noted are these: mRNA level, 48 h; actives raise or lower the signal. In outline:
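HepaRG (human liver line), 48 h exposure, 8 conc. half-log down from 100 uM, 0.5% DMSO vehicle, duplicates; serum-free induction medium. TGFA mRNA by TaqMan qRT-PCR, ACTB/GAPDH/POLR2A normalization; gain/loss fit vs DMSO.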

Read-out in the next experiment: TIMP1, TIMP1 (gene 7076)
Nature of the experiment: LTEA_HepaRG_TIMP1: Life Technologies and Expression Analysis (LTEA) Assay for TIMP1 using HepaRG (AID 2283534). Particulars: mRNA level, 48 h; actives raise or lower the signal. In outline: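 Differentiated HepaRG cells exposed 48 h in serum-free induction medium, duplicates, eight half-log concentrations from 100 uM in 0.5% DMSO. TIMP1 mRNA by qRT-PCR normalized to ACTB, GAPDH, POLR2A; bidirectional fitting against DMSO.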

Read-out in experiment [9]: Tumor necrosis factor receptor 1 (TNFRSF1A), TNFRSF1A (gene 7132)
The experiment can be described thus: LTEA_HepaRG_TNFRSF1A: Life Technologies and Expression Analysis (LTEA) Assay for Tumor necrosis factor receptor 1 (TNFRSF1A) using HepaRG (AID 2283535). Particulars: mRNA level, 48 h; actives raise or lower the signal. The procedure, abridged: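 Differentiated HepaRG cells in serum-free induction medium, exposed 48 h in duplicate to 8 half-log concentrations up to 100 uM in 0.5% DMSO. TNFRSF1A mRNA by Fluidigm TaqMan qRT-PCR, normalized to ACTB, GAPDH, POLR2A; bidirectional fit.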

Read-out in experiment [10]: Thyroid Hormone Responsive (THRSP), THRSP (gene 7069)
The experiment can be described thus: LTEA_HepaRG_THRSP: Life Technologies and Expression Analysis (LTEA) Assay for Thyroid Hormone Responsive (THRSP) using HepaRG (AID 2283536). Particulars: mRNA level, 48 h; actives raise or lower the signal. The procedure, abridged: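 mRNA induction or loss relative to 0.5% DMSO vehicle was fitted bidirectionally across an eight-point curve whose highest exposure was 100 uM. Human HepaRG liver cells received chemicals in duplicate over 48 h before RNA extraction.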

Read-out in experiment [11]: Cellular tumor antigen p53 (Homo sapiens) (UniProt P04637)
Nature of the experiment: LTEA_HepaRG_TP53: Life Technologies and Expression Analysis (LTEA) Assay for Tumor Protein P53 (TP53) using HepaRG (AID 2283537). The conditions noted are these: mRNA level, 48 h; actives raise or lower the signal. The procedure, abridged:
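Differentiated HepaRG cells in serum-free induction medium exposed 48 h in duplicate to 8 half-log concentrations, top 100 uM, 0.5% DMSO. TP53 mRNA by TaqMan qRT-PCR (Fluidigm), normalized to ACTB, GAPDH, POLR2A; fitted bidirectionally versus DMSO.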

Read-out in experiment [12]: UDP glucuronosyltransferase (UGT1A1), UGT1A1 (gene 54658)
The experiment can be described thus: LTEA_HepaRG_UGT1A1: Life Technologies and Expression Analysis (LTEA) Assay for UDP glucuronosyltransferase (UGT1A1) using HepaRG (AID 2283538). The conditions noted are these: mRNA level, 48 h; actives raise or lower the signal. The procedure, abridged:
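Human liver HepaRG cultures receive test chemical for 48 h, up to 100 uM in 0.5% DMSO, with phenobarbital induction controls. UGT1A1 mRNA is measured by qRT-PCR and normalized to ACTB, GAPDH and POLR2A.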

Read-out in experiment [13]: UDP glucuronosyltransferase (UGT1A6), UGT1A6 (gene 54578)
Nature of the experiment: LTEA_HepaRG_UGT1A6: Life Technologies and Expression Analysis (LTEA) Assay for UDP glucuronosyltransferase (UGT1A6) using HepaRG (AID 2283539). The conditions noted are these: mRNA level, 48 h; actives raise or lower the signal. The procedure, abridged:
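Differentiated HepaRG cells, ~100,000/well, were exposed for 48 h in serum-free induction medium with 0.5% DMSO to 8-point half-log series topping at 100 uM, in duplicate. mRNA measured by Fluidigm TaqMan qRT-PCR, normalized to ACTB, GAPDH and POLR2A.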

Read-out in experiment [14]: X-box binding protein 1 (XBP1), XBP1 (gene 7494)
The experiment can be described thus: LTEA_HepaRG_XBP1: Life Technologies and Expression Analysis (LTEA) Assay for X-box binding protein 1 (XBP1) using HepaRG (AID 2283540). Particulars: mRNA level, 48 h; actives raise or lower the signal. The procedure, abridged: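 Differentiated human HepaRG cells in serum-free induction medium exposed 48 h in duplicate to eight half-log concentrations up to 100 uM in 0.5% DMSO. XBP1 mRNA measured by Fluidigm TaqMan qRT-PCR, normalized to ACTB, GAPDH, POLR2A; bidirectional fitting against DMSO.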

A short description of experiment [15]: LTEA_HepaRG_LDH_cytotoxicity: Cytotoxicity Assessment in the Life Technologies and Expression Analysis (LTEA) Assay (AID 2283563; active = hit-call score of the fitted dose curve at least 0.9, where 1 is the maximum;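 for AC50: LDH activity released into spent culture medium as a marker of cell death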). In outline:
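Differentiated HepaRG cells in serum-free induction medium, exposed 48 h in duplicate to 8 half-log concentrations up to 100 uM in 0.5% DMSO. Cytotoxicity from LDH measured in spent medium, fit relative to DMSO.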

Experiment [16] in a line: TOX21_p53_BLA_p2_viability: Viability Assessment in the Tox21 HCT-116 p53 Agonism Beta-lactamase Assay, Phase 2 (AID 2283591; active = hit-call score of the fitted dose curve at least 0.9, where 1 is the maximum;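 note: compound exposure lasted 16 h at 37 °C; actives lower the ATP signal meaning cytotoxicity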). In outline:
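Cytotoxicity readout: CellTiter-Glo ATP luminescence, 30 min at room temperature, after the beta-lactamase read. Cells were HCT116 exposed 16 h at 37C to compounds pin-transferred at 217-fold dilution from DMSO stocks.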

Read-out in experiment [17]: Transforming Growth Factor (TGFB1), TGFB1 (gene 7040)
The experiment can be described thus: LTEA_HepaRG_TGFB1: Life Technologies and Expression Analysis (LTEA) Assay for Transforming Growth Factor (TGFB1) Transporter using HepaRG (AID 2283533). The conditions noted are these: mRNA level, 48 h; actives raise or lower the signal. The procedure, abridged:
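Differentiated HepaRG cells exposed 48 hr in serum-free induction medium to eight half-log concentrations up to 100 uM (0.5% DMSO), duplicate; TGFB1 mRNA by TaqMan qRT-PCR normalised to ACTB, GAPDH, POLR2A; bidirectional fit against DMSO.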

Chain of Nuclear factor erythroid 2-related factor 2 (Homo sapiens) (Q16236 whole entry, looked up): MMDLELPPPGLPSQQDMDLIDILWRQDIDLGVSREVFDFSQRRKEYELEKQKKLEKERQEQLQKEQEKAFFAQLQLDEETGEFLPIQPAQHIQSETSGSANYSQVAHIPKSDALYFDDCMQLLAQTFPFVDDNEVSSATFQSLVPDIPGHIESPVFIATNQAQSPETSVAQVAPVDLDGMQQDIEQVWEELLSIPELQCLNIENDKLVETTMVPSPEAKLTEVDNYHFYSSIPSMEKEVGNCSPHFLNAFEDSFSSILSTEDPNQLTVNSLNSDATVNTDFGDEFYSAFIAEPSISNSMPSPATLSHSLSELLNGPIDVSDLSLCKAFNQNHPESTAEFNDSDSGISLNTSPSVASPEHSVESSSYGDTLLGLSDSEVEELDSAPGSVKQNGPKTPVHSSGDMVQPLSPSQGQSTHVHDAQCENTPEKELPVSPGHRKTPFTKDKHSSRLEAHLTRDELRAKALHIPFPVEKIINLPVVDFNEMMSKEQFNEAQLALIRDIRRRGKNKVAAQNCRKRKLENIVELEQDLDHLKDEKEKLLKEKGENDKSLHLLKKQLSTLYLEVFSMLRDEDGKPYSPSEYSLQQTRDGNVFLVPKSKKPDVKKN
Chain of Signal transducer and activator of transcription 3 (Homo sapiens) (P40763 whole entry, looked up): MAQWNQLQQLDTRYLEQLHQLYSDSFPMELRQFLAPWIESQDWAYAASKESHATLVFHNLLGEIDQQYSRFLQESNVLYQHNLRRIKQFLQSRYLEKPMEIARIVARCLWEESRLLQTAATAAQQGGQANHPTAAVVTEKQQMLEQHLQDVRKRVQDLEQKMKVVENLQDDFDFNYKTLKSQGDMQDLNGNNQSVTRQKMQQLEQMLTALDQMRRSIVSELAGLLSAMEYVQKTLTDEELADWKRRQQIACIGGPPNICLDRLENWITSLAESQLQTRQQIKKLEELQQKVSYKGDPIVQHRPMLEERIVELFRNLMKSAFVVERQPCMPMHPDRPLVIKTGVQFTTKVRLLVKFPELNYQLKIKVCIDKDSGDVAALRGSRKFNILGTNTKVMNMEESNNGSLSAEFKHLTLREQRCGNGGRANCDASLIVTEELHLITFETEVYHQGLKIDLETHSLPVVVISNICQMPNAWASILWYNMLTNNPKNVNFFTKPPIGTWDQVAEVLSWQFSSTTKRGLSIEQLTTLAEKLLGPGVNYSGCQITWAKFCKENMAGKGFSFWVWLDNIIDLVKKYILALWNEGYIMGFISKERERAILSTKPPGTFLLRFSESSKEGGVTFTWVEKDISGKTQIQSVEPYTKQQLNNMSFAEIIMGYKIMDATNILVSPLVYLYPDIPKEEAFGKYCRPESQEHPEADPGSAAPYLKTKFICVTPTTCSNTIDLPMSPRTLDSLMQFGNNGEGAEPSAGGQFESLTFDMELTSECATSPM
Chain of Cellular tumor antigen p53 (Homo sapiens) (P04637 whole entry, looked up): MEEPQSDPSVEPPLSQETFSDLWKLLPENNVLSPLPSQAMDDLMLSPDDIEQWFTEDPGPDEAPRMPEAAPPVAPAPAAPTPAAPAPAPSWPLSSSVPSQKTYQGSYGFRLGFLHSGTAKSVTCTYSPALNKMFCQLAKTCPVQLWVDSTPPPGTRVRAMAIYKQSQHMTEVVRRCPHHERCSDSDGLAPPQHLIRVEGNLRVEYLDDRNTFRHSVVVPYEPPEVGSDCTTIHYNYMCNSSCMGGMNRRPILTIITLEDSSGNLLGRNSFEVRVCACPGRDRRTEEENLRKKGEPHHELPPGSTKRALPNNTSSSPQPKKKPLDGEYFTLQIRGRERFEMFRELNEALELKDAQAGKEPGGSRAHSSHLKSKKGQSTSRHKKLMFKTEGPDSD

Turning to `CNC(=O)Oc1cccc2c1OC(C)(C)C2`, the AC50 is 4.56 µM (active) in experiment [1] and 3.38 µM (active) in [12]. Moreover, the outcome in experiment [2], in experiment [3], in experiment [4], in experiment [5], in experiment [6] and in experiment [7] was inactive. In addition, the outcome in experiment [8] is “inactive”; with TIMP1, TIMP1 (gene 7076) it was “inactive”; in [9], “inactive”; in experiment [10], “inactive”; in experiment [11], “inactive”; in [13] it was “inactive”. Also, the molecule was called inactive in experiment [14], in experiment [15] and in experiment [16].

`N#CC(Br)Br`: the result in experiment [1], in [2], in [3], in [5], in [6] and in experiment [8] was inactive. The outcome in experiment [17] is “inactive”; in the experiment with TIMP1, TIMP1 (gene 7076), “inactive”; in experiment [9] it was “inactive”; in experiment [10], “inactive”; in [12], “inactive”; in experiment [13], “inactive”. The outcome in experiment [14] and in experiment [15] was inactive.

Consider `ClC1=C(Cl)[C@]2(Cl)[C@H]3[C@H]([C@@H]4C=C[C@H]3C4)[C@@]1(Cl)C2(Cl)Cl`, for which the outcome in experiment [1], in experiment [2], in experiment [4], in experiment [5], in experiment [6] and in experiment [7] was inactive. In addition, the outcome was “inactive” in experiment [8]; “inactive” with TIMP1, TIMP1 (gene 7076); “inactive” in experiment [9]; “inactive” in [11]; “inactive” in [13]; “inactive” in [14]. Moreover, the call in [15] and in experiment [16] was inactive. The figures for the AC50 in experiment [10] and in experiment [12] were 30.8 µM (active) and 6.68 µM (active), respectively.

As to `CC(C)(C)C(O)(CCc1ccc(Cl)cc1)Cn1cncn1` (stereo not drawn), the AC50 was 80.9 µM (active) in [1]; 50 µM (active) in experiment [3]; 80.2 µM (active) in experiment [7]; 12.7 µM (active) in [10]; 71.9 µM (active) in experiment [11]; 1.32 µM (active) in [12]. Moreover, in [15], the AC50 was 72 µM (active). The outcome was “inactive” in [2]; “inactive” in [5]; “inactive” in experiment [6]; “inactive” in [8]; “inactive” with TIMP1, TIMP1 (gene 7076); “inactive” in experiment [9]. The call in [13], in experiment [14] and in experiment [16] was inactive.
